PubChem BioAssay AID1159580 (chemical genetic matrix, 2015)
Out of some 5,500 compounds screened, about 2,000 (36%) were called active. Another 18% or so got no clear call; they are omitted. Rule as the data show it: active = normalized growth mostly below about 0.91 (no sharp cut-off); inconclusive = no clear call, values can overlap the other calls; inactive = mostly above about 0.92. This is one part of the list.

Test: chemical genetic growth profiling, strain panel (AID 1159580);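 also: tested at 20 µM; growth read once vehicle control cultures reached saturation at 30 °C; 1 = growth at the plate median or of vehicle wells; lower values mean less growth of the strain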
Conditions: growth OD

Measured: normalized growth

CC(C)(Oc1ccc(CCNC(=O)c2ccc(Cl)cc2)cc1)C(=O)O
inactive: S. cerevisiae deletion strains, locus YJR075W, strain HOC1, stronger effect = lower value 1.02 | S. cerevisiae deletion strains, locus YKL009W, strain mrt4, stronger effect = lower value 1.02 | S. cerevisiae deletion strains, locus YKL068W, stronger effect = lower value 1.01 | S. cerevisiae deletion strains, locus YKL085W, strain MDH1 (second series), stronger effect = lower value 1.03 | S. cerevisiae deletion strains, locus YKL085W, strain MDH1, stronger effect = lower value 1.03 | S. cerevisiae deletion strains, locus YKL160W, strain elf1, stronger effect = lower value 0.961 | S. cerevisiae deletion strains, locus YKL190W, strain CNB1, stronger effect = lower value 1.01 | S. cerevisiae deletion strains, locus YKR001C, strain vps1, stronger effect = lower value 1.02 | S. cerevisiae deletion strains, locus YKR026C, strain gcn3, stronger effect = lower value 0.991 | S. cerevisiae deletion strains, locus YKR091W, strain srl3, stronger effect = lower value 0.996 | S. cerevisiae deletion strains, locus YLL001W, strain dnm1, stronger effect = lower value 0.975 | S. cerevisiae deletion strains, locus YLL026W, stronger effect = lower value 0.995 | S. cerevisiae deletion strains, locus YLL041C, strain sdh2, stronger effect = lower value 0.98 | S. cerevisiae deletion strains, locus YLR027C, strain aat2, stronger effect = lower value 0.977 | S. cerevisiae deletion strains, locus YLR039C, strain RIC1, stronger effect = lower value 1.03 | S. cerevisiae deletion strains, locus YLR058C, strain SHM2, stronger effect = lower value 1.01 | S. cerevisiae deletion strains, locus YLR102C, strain apc9, stronger effect = lower value 1.01 | S. cerevisiae deletion strains, locus YLR113W, strain HOG1, stronger effect = lower value 0.943 | S. cerevisiae deletion strains, locus YLR221C, strain rsa3, stronger effect = lower value 0.997 | S. cerevisiae deletion strains, locus YLR258W, strain gsy2, stronger effect = lower value 0.972 | S. cerevisiae deletion strains, locus YLR262C, strain YPT6 (second series), stronger effect = lower value 1.01 | S. cerevisiae deletion strains, locus YLR262C, strain YPT6, stronger effect = lower value 1.02 | S. cerevisiae deletion strains, locus YLR268W, strain sec22, stronger effect = lower value 1.01 | S. cerevisiae deletion strains, locus YLR320W, strain mms22, stronger effect = lower value 0.978 | S. cerevisiae deletion strains, locus YLR330W, strain CHS5, stronger effect = lower value 1.01 | S. cerevisiae deletion strains, locus YLR342W, strain FKS1 (second series), stronger effect = lower value 1.05 | S. cerevisiae deletion strains, locus YLR342W, strain FKS1, stronger effect = lower value 0.978 | S. cerevisiae deletion strains, locus YLR357W, strain rsc2, stronger effect = lower value 0.951 | S. cerevisiae deletion strains, locus YLR370C, strain arc18, stronger effect = lower value 0.983 | S. cerevisiae deletion strains, locus YLR371W, strain rom2, stronger effect = lower value 1.02 | S. cerevisiae deletion strains, locus YLR384C, strain iki3, stronger effect = lower value 0.972 | S. cerevisiae deletion strains, locus YLR418C, strain cdc73, stronger effect = lower value 1.06 | S. cerevisiae deletion strains, locus YML016C, strain PPZ1, stronger effect = lower value 1.02 | S. cerevisiae deletion strains, locus YML032C, strain rad52, stronger effect = lower value 1.01 | S. cerevisiae deletion strains, locus YML120C, strain ndi1, stronger effect = lower value 1.03 | S. cerevisiae deletion strains, locus YML124C, strain tub3, stronger effect = lower value 1.01 | S. cerevisiae deletion strains, locus YMR058W, strain fet3, stronger effect = lower value 0.995 | S. cerevisiae deletion strains, locus YMR078C, strain ctf18, stronger effect = lower value 1.01 | S. cerevisiae deletion strains, locus YMR125W, strain sto1, stronger effect = lower value 0.986 | S. cerevisiae deletion strains, locus YMR129W, stronger effect = lower value 0.982 | S. cerevisiae deletion strains, locus YMR205C, strain PFK2, stronger effect = lower value 0.977 | S. cerevisiae deletion strains, locus YMR223W, strain ubp8, stronger effect = lower value 1.01 | S. cerevisiae deletion strains, locus YMR231W, strain pep5, stronger effect = lower value 0.994 | S. cerevisiae deletion strains, locus YMR307W, strain GAS1, stronger effect = lower value 1.04 | S. cerevisiae deletion strains, locus YNL067W, strain RPL9B, stronger effect = lower value 1.01 | S. cerevisiae deletion strains, locus YNL071W, strain lat1, stronger effect = lower value 0.994 | S. cerevisiae deletion strains, locus YNL128W, strain TEP1, stronger effect = lower value 1.04 | S. cerevisiae deletion strains, locus YNL153C, strain GIM3, stronger effect = lower value 1.02 | S. cerevisiae deletion strains, locus YNL183C, strain NPR1, stronger effect = lower value 0.937 | S. cerevisiae deletion strains, locus YNL209W, strain ssb2, stronger effect = lower value 0.98 | S. cerevisiae deletion strains, locus YNL233W, strain BNI4, stronger effect = lower value 1.01 | S. cerevisiae deletion strains, locus YNL248C, strain rpa49, stronger effect = lower value 0.986 | S. cerevisiae deletion strains, locus YNL250W, strain rad50, stronger effect = lower value 1.02 | S. cerevisiae deletion strains, locus YNL271C, strain bni1, stronger effect = lower value 1.02 | S. cerevisiae deletion strains, locus YNL298W, strain CLA4, stronger effect = lower value 1.02 | S. cerevisiae deletion strains, locus YNL307C, strain MCK1, stronger effect = lower value 1.03 | S. cerevisiae deletion strains, locus YNL322C, strain KRE1 (second series), stronger effect = lower value 0.978 | S. cerevisiae deletion strains, locus YNL322C, strain KRE1, stronger effect = lower value 1.01 | S. cerevisiae deletion strains, locus YNR049C, strain mso1, stronger effect = lower value 0.971 | S. cerevisiae deletion strains, locus YNR052C, strain pop2, stronger effect = lower value 1.01 | S. cerevisiae deletion strains, locus YOL006C, strain TOP1, stronger effect = lower value 1.04 | S. cerevisiae deletion strains, locus YOL012C, strain htz1 0.932 | S. cerevisiae deletion strains, locus YOL147C, strain pex11, stronger effect = lower value 1.01 | S. cerevisiae deletion strains, locus YOR001W, strain rrp6, stronger effect = lower value 1.01 | S. cerevisiae deletion strains, locus YOR061W, strain CKA2, stronger effect = lower value 1.02 | S. cerevisiae deletion strains, locus YOR069W, strain VPS5, stronger effect = lower value 1.01 | S. cerevisiae deletion strains, locus YOR070C, strain gyp1, stronger effect = lower value 0.993 | S. cerevisiae deletion strains, locus YOR080W, strain dia2, stronger effect = lower value 0.983 | S. cerevisiae deletion strains, locus YOR083W, strain WHI5, stronger effect = lower value 0.922 | S. cerevisiae deletion strains, locus YOR106W, strain vam3, stronger effect = lower value 0.982 | S. cerevisiae deletion strains, locus YOR136W, strain idh2, stronger effect = lower value 1.02 | S. cerevisiae deletion strains, locus YOR144C, strain elg1, stronger effect = lower value 1.02 | S. cerevisiae deletion strains, locus YOR184W, strain ser1, stronger effect = lower value 1.06 | S. cerevisiae deletion strains, locus YOR231W, strain MKK1, stronger effect = lower value 0.988 | S. cerevisiae deletion strains, locus YOR265W, strain rbl2, stronger effect = lower value 0.983 | S. cerevisiae deletion strains, locus YOR270C, strain vph1, stronger effect = lower value 1.03 | S. cerevisiae deletion strains, locus YOR290C, strain snf2, stronger effect = lower value 0.977 | S. cerevisiae deletion strains, locus YOR316C, strain cot1, stronger effect = lower value 1.03 | S. cerevisiae deletion strains, locus YPL051W, strain arl3, stronger effect = lower value 0.984 | S. cerevisiae deletion strains, locus YPL055C, strain LGE1, stronger effect = lower value 1 | S. cerevisiae deletion strains, locus YPL078C, strain atp4, stronger effect = lower value 0.971 | S. cerevisiae deletion strains, locus YPL106C, strain sse1, stronger effect = lower value 0.934 | S. cerevisiae deletion strains, locus YPL240C, strain hsp82, stronger effect = lower value 0.989 | S. cerevisiae deletion strains, locus YPL256C, strain CLN2, stronger effect = lower value 1 | S. cerevisiae deletion strains, locus YPR119W, strain clb2, stronger effect = lower value 1.01 | S. cerevisiae deletion strains, locus YPR141C, strain kar3, stronger effect = lower value 1.01 | S. cerevisiae deletion strains, locus YPR163C, strain tif3, stronger effect = lower value 1.02 | S. cerevisiae deletion strains, locus YPR167C, strain met16, stronger effect = lower value 1.03 | S. cerevisiae deletion strains, strain wtn01, stronger effect = lower value 1.02 | S. cerevisiae strains, strain wild type, stronger effect = lower value 1.02
